# Screens as filed in PubChem.
# aSyn UTR act – Activators via SNCA 5'UTR binding, MLPCN. actives 7.1% (n = 300,000). activity score, % (tested at 7.5 µM), hits read low. alpha-synuclein 5'UTR reporter, activators screen. AID 1814, 2009; in the data active = activity score below about -60%
# Numbers without * were called inactive. These entries were drawn from the full list.
SMILES,aSyn UTR act
COc1ccc(CSc2nnc(SCc3ccc([N+](=O)[O-])cc3)s2)cc1,-121.6*
CN1/C(=C\C(=O)c2cccc([N+](=O)[O-])c2)Sc2ccccc21,-83.4*
O=C(c1ccc2c(c1)OCO2)N1CCc2ccccc2C1,-112.9*
CC(=O)Nc1nc(-c2ccccc2)ns1,-107.9*
c1ccc(OCc2nc(-c3ccccc3)no2)cc1,-202.0*
CCn1ccnc1CN(C)C(=O)c1cc(COc2ccccc2SC)on1,-100.6*
COc1cccc(-c2nc(-c3ccncc3)no2)c1,-113.9*
CCCCNC(=S)Nc1ccc(-c2nc3ccc(C)cc3s2)cc1,-158.7*
NC(N)=N/N=C/c1ccc(OCc2ccccc2)cc1,-69.5*
O=c1[nH]c(COc2ccc(Cl)cc2Br)nc2ccccc12,-123.1*
C=CCSc1nnc2c(n1)[nH]c1c(C)cccc12,-157.6*
CN1CCc2c(sc3c2C(=O)NC(c2cccc(OC(=O)c4cccs4)c2)N3)C1 (stereo not given),-108.0*
CCCC(=O)NC(c1ccc(Cl)cc1Cl)c1ccc2cccnc2c1O (stereo not given),64.3
O=C(Nc1nc2ccccc2[nH]1)c1cc(F)cc(F)c1,-148.2*
O=[N+]([O-])c1cc(Br)cc(C=Nc2ccc3c(c2)OCO3)c1O,-89.0*
COc1ccc(C(=O)Nc2ccc(NC(=O)c3ccccc3OC)nc2)cc1,-95.9*
CCN(CC)c1ccc(/C=N/NC(=O)c2c(Cl)cnn2C)c(O)c1,90.0
CC(=O)Nc1ccc(N=Nc2ccc(O)cc2)cc1,-87.2*
c1ccc(-n2cnc3cc(NCc4ccccn4)ccc32)cc1,-66.1*
Cc1nc2cc(-c3ccccc3)ccc2o1,-67.4*
COCc1nn2c(N)c(-c3ccccc3)cnc2c1-c1ccccc1,-105.5*
COc1ccc(C(=O)N=C2CCC(C#N)=C3c4cc(OC)c(OC)cc4CCN23)cc1,54.6
CCc1ccc(OCC(=O)NC2CCCCC2)c(Br)c1,-119.6*
CCNC(=S)N/N=C/c1sccc1C,-71.4*
Cc1ccc(/C=C/C(=O)NCc2cccs2)c(C)c1,-131.9*
SMILES,aSyn UTR act
c1ccc(C2Oc3ccccc3C3CC(c4cccs4)=NN32)cc1 (stereo not given),-164.4*
Clc1ccc(-n2nnc(-c3cccnc3)n2)cc1Cl,-156.9*
Oc1ccc(CN2CCC(Cc3ccccc3)CC2)c2cccnc12,105.0
CN(Cc1cn[nH]c1-c1ccc(-c2ccccc2)cc1)CC1CCOCC1,-93.1*
Cc1ccc(NC(=O)c2cccc(S(C)(=O)=O)c2)cc1,-82.9*
CCc1ccc(C(=O)N/N=C/c2ccc(Cl)cc2Cl)nc1,-75.1*
O=C(Nc1ccc2c(c1)OCCO2)c1cccc2nc3ccccc3nc12,59.8
c1ccc(-n2ncc3c(NCC4CCCO4)ncnc32)cc1 (stereo not given),-132.1*
Cc1ccc(-c2cc(C(=O)Nc3cc(C)ccc3C)[nH]n2)c(O)c1,-86.3*
Cc1cc(NC(=O)c2ccc(-c3ccccc3F)o2)no1,-124.8*
CCOc1ccc2[nH]c3ncccc3c(=O)c2c1,-138.6*
Cc1ccc(C(=O)Nc2cccc3cccnc23)cc1Br,-178.0*
CCC1CCCCN1C(=O)CSc1nnc(-c2ccc(Cl)s2)o1 (stereo not given),-62.5*
O=C(Nc1ccc(Oc2cccnc2)cc1)c1ccccc1F,-114.7*
CCCOc1ccc(N2C(=O)CC(N(O)c3ccccc3)C2=O)cc1 (stereo not given),-77.3*
COc1ccc(NC(=S)NC(=O)/C=C/c2ccco2)cc1,-91.2*
O=C(Cc1sc(Nc2ccccc2)nc1-c1ccccc1)NCc1ccccc1,-122.6*
CCC(=O)Nc1cccc(-c2nc3ccc(C)cc3o2)c1,-74.8*
O=C(O)CSc1nc2sc3c(c2c(=O)n1Cc1ccccc1)CCCCC3,-230.4*
COCCNC(=S)NC(=O)c1ccc(C(C)(C)C)cc1,-91.1*
Cc1cnc(NC(=O)CC2CCCC2)s1,-130.7*
Cc1cccc(NC(=O)c2cc(-c3cc(C)ccc3O)n[nH]2)c1,-226.9*
Cc1cc(/C=N/NC(=O)c2ccccc2F)c(C)n1-c1ccccc1,-132.9*
NC(=O)c1cnn(-c2ccc3ccccc3c2)c1N,-124.6*
CC(C)(C)NC(=O)CCCSc1nc2ccccc2s1,-133.0*
SMILES,aSyn UTR act
CCOC(=O)c1ccc(NC(=O)c2ccnn2C)cc1,-159.2*
O=C(NC1CCCCCCC1)c1ccc(Br)cc1,-92.3*
O=C(NC1CCCC1)c1cc2ccccc2o1,-107.2*
CCN(CC)c1cc(C)c2cc(NC(=O)c3ccccc3OC)ccc2n1,-75.1*
Cc1cc(C)n2cc(-c3ccc(Cl)cc3)c(C(=O)O)c2n1,-98.6*
Cc1cc(C(=O)OCC(=O)Nc2c(F)cccc2F)c(C)n1-c1ccccc1,-103.1*
COC(=O)c1ccc(OCC(=O)c2ccccc2)cc1,-133.2*
CC(=O)Nc1ccccc1C(=O)C(=O)Nc1ccccc1,-96.3*
Nc1c(C(=O)NCC2CCCO2)c2nc3ccccc3nc2n1-c1ccccc1 (stereo not given),61.4
Cc1ccc(NC(=O)CN(C)S(=O)(=O)c2cccs2)cc1C,-86.2*
O=C(CCl)Nc1cccc(S(=O)(=O)NC2=NCCC2)c1,-180.0*
COc1ccc(OC)c2sc(N(CCN(C)C)C(=O)/C=C/c3cccs3)nc12,54.1
Cc1nnc(SCC(=O)NC(=O)Nc2ccc3c(c2)OCCO3)n1N,-113.8*
Clc1ccc(N=NN2CCOCC2)cc1,-70.4*
COCCn1c(COc2ccc(OC)cc2)nc2ccccc21,-82.1*
COC(=O)c1ccc2nc(NC(=O)C(C)C)sc2c1,-74.2*
C=CCn1c(=O)c(C(=O)Nc2ccccc2C)c(O)c2ccccc21,-155.5*
CCCCc1nnc(NC(=O)C2=COCCO2)s1,-64.1*
Cc1ccc(N=Cc2c(O)ccc3ccccc23)cc1F,-111.4*
Nc1c(S(=O)(=O)c2cccc(Cl)c2)c2nc3ccccc3nc2n1/N=C/c1ccc(O)c(O)c1,88.8
CCc1ccc2nc(N(CCCN(C)C)C(=O)c3ccc(S(=O)(=O)N(C)C4CCCCC4)cc3)sc2c1,55.0
N/C(=N\OC(=O)c1cccc2ccccc12)c1cccc([N+](=O)[O-])c1,-122.8*
c1ccc(CN2CCN(c3cnc4ccccc4n3)CC2)cc1,-208.4*
COc1ccc(-c2csc(NC(=O)c3ccco3)n2)cc1,-240.7*
C=C1C(=O)C=C2CN(C(=O)c3ccccc3)[C@@](Cc3ccc(F)cc3)(C(=O)OC)[C@@H]12,56.3
SMILES,aSyn UTR act
Fc1ccc(-n2nnc(-c3cccnc3)n2)cc1,-89.2*
O=C(Nc1cccc(O)c1)c1cc(-c2ccc3c(c2)OCO3)on1,69.3
C/C(=N\NC(=O)c1cccc([N+](=O)[O-])c1)c1cccs1,-81.3*
Cc1ccccc1-c1cc(-c2ccccc2O)n[nH]1,-183.2*
CCOC(=O)c1csc(NC(=O)c2ccc3c(c2)OCCO3)n1,-78.5*
O=C(Nc1ccc2c(c1)OCO2)N1CCN(c2ncc(C(F)(F)F)cc2Cl)CC1,-104.2*
OCCNC(=S)Nc1ccc2c(c1)OCCO2,-91.4*
Cc1nc(C)c(-c2csc(Nc3ccccn3)n2)s1,-84.7*
COc1ccc2cc(-c3[nH]ncc3CN3CCCCO3)ccc2c1,-105.5*
O=C(Nc1nc2ccccc2[nH]1)c1ccccc1F,108.4
CCOC(=O)C1=C(COc2ccc(C)cc2)NC(=O)NC1c1cc(C)ccc1C (stereo not given),-86.1*
O=C(NN/C(=N/S(=O)(=O)c1ccc(Cl)cc1)c1ccccc1)c1ccc(O)cc1,-111.5*
Cc1ccc(OCC(=O)O/N=C(\N)c2ccncc2)c(C)c1,-182.1*
COc1ccc(C(=O)CNc2ccccc2Br)cc1,-180.8*
